# Rows were chosen to be rich in hits. Some 2.3% of all compounds tested hit in one or more screens of this group.
# CHRM1 antagonist: antagonists of human M1 muscarinic receptor. inhibition, % at 3 µM. CHO-K1 hM1, Fluo-8 calcium fluorescence, ACh EC80 antagonist. AID 588852. P11229. hit rate 1.3% among 360,000;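 active = percent inhibition above its own plate's cutoff, namely the mean of that plate's compound wells plus 3 SD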;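 also: peak over basal fluorescence ratio during 140 s after agonist addition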
# Target sequence (P11229 whole entry, looked up): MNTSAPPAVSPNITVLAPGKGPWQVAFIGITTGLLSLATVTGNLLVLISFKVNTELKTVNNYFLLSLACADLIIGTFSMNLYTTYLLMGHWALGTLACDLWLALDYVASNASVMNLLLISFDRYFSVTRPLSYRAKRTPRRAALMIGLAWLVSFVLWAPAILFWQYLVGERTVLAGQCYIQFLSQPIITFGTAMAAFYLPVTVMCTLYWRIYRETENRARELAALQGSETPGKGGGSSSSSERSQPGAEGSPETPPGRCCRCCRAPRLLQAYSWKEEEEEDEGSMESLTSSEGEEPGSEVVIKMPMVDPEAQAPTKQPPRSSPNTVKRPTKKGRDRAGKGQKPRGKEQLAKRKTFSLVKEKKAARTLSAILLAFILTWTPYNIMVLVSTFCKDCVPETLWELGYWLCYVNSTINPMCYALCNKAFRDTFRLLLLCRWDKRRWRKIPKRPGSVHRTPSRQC
# M1 PAM: human CHRM1 positive allosteric modulation; P11229; CHO-K1 hM1, Fluo-8 calcium fluorescence, ACh EC20; 0% = ACh EC20, 100% = maximal ACh; activation, % at 3 µM; hit rate 0.088% among 360,000; AID 588819; in the data active = activation above about 19%, passing the limit was not always enough
# CHO-K1 Ca antag: nonselective inhibitor or artifact in parental CHO-K1 cells; ATP-induced calcium, Fluo-8 fluorescence; hit rate 0.6% among 360,000; inhibition, % at 3 µM; AID 602250;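 active = inhibition above a per-plate cutoff, the plate's mean sample inhibition plus 3 SD, cut at about 24% in these data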
# M1 ag parental: counter-screen for M1 agonists: effect in parental CHO-K1 cells | Fluo-8 calcium fluorescence; scaled to maximal ATP response, vehicle zero | activation, % at 3 µM | AID 602248 | hit rate 0.48% among 360,000; in the data active = activation above about 15%;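 also: untransfected CHO-K1 host cells lacking M1 receptor as counterscreen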
# M1 ag: agonists of human M1 muscarinic receptor; P11229; CHO-K1 hM1, Fluo-8 calcium fluorescence, agonist mode; 0% DMSO, 100% acetylcholine EC100; activation, % at 3 µM; hit rate 0.33% among 360,000;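 active = activation above the run's mean compound activation plus 3 SD, cut at about 16% in these data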;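 also: peak over basal fluorescence ratio within a 140 s kinetic read after compound addition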
# M1 PAM parental: M1 PAM counterscreen hit in parental CHO-K1 cells. ATP EC20, Fluo-8 calcium fluorescence; 0% at ATP EC20, 100% at ATP max. hit rate 0.02% among 360,000. activation, % at 3 µM;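 active = activation above the run cutoff, the mean activation of all test compounds plus 3 SD, cut at about 40% in these data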;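 also: peak over basal fluorescence ratio in a 140 s read after ATP addition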
# Hits are given with their value; . = inactive; / = no result shown.
SMILES,CHRM1 antagonist,M1 PAM,CHO-K1 Ca antag,M1 ag parental,M1 ag,M1 PAM parental
COc1ccc(C(=O)CSc2nnc(Cn3cnc4ccccc43)o2)cc1,32,.,.,.,.,.
CC(=O)c1c(C)[nH]c(C(=O)CN(C)CC(=O)Nc2ccccc2Cl)c1C,.,.,.,.,.,.
Cc1cc(N2CCN(c3ccccc3)CC2)n2ncnc2n1,.,.,.,.,.,.
COC(=O)c1ccc(CSc2nnc(C)n2N)o1,.,.,.,.,.,.
CN(Cc1ccc(C(C)(C)C)cc1)C(=O)C1CCN(C(=O)Nc2ccccc2)CC1,.,.,.,.,.,.
CN(CCCCCCCCC(=O)/C=N/O)Cc1ccccc1,69,.,.,.,.,.
Cc1nc2ccc(C(=O)N(C)Cc3ccco3)cn2c1N(C)CC1CCCCC1,.,.,.,.,.,.
COc1ccc(CCN2C(=O)CSC2=Nc2ccc(C(C)C)cc2)cc1OC,40.7,.,.,.,.,.
CCc1nnc(SCC(=O)NC2CCCC2)nc1CC,.,.,33,.,.,.
Cc1ccc(/C=C/C(=O)Nc2sc3c(c2C#N)CCCC3)o1,.,.,38,.,.,.
O=C(CNC(=O)N1CC(=O)Nc2ccccc21)Nc1ccc(Cl)cc1Cl,.,.,.,.,.,.
O=C1CSC(=Nc2ccc(Cl)cc2)N1Cc1ccco1,.,.,29,.,.,.
Cc1ccc(S(=O)(=O)N2C[C@H]3C(=O)C[C@@H](c4ccc(Cl)cc4)N(S(=O)(=O)c4ccc(C)cc4)[C@H]3C[C@H]2c2cccc3ccccc23)cc1,.,.,29.8,.,.,.
COc1ccc(-n2nc(C(=O)NCC(=O)Nc3cc(OC)c(OC)c(OC)c3)c3ccccc3c2=O)cc1,27,.,.,.,.,.
COc1ccccc1C(CNC(=O)c1cccc(NS(=O)(=O)c2ccc(C)c(F)c2)c1)N(C)C (stereo not drawn),85.0,.,.,.,.,.
C[C@@H]1CCCCO[C@@H](CN(C)S(=O)(=O)c2cn(C)cn2)[C@@H](C)CN([C@H](C)CO)C(=O)c2cc(N(C)C)ccc2O1,.,.,.,.,.,.
COc1ccc(S(=O)(=O)N(C)C[C@@H]2OCCCC[C@H](C)Oc3ccc(NC(=O)Nc4ccc(C(F)(F)F)cc4)cc3C(=O)N([C@H](C)CO)C[C@H]2C)cc1,.,.,.,.,.,.
COc1ccccc1CN(C)C[C@@H]1OCc2cnnn2CCCC(=O)N([C@@H](C)CO)C[C@H]1C,.,.,.,.,.,.
Cc1cc(C)c(S(=O)(=O)N(C)CC(=O)N2CCCC2)c(C)c1,.,.,.,.,.,.
CC1(C(=O)NS(=O)(=O)Cc2ccccc2C(F)(F)F)CCN1C(=O)c1ccco1 (stereo not drawn),.,.,.,.,.,.
CCc1nc2ccc(C(=O)N3CCN(c4ccccc4)CC3)cn2c1N(CCC(C)C)CCN(C)C,.,.,.,.,.,.
Cc1ccc(C2=NS(=O)(=O)N(C)C(C(=O)Nc3ccc(F)cc3F)=C2)cc1,34,.,.,.,.,.
CN1CCS/C1=C\C=C1/SC(=S)N(CC(=O)O)C1=O,.,.,.,39.6,.,.
Cc1ccc([C@H]2C[C@@H](n3cc(COC(=O)c4ccccc4)nn3)[C@H](O)CN2C(=O)C2CCCCC2)cc1,.,.,.,.,.,.
CSc1ccc(CN2CCN(Cc3ccc([N+](=O)[O-])cc3)CC2)cc1,41,.,.,.,.,.
SMILES,CHRM1 antagonist,M1 PAM,CHO-K1 Ca antag,M1 ag parental,M1 ag,M1 PAM parental
COc1cccc(CNC(=O)c2ccc(CS(=O)Cc3ccccc3Cl)o2)c1 (stereo not drawn),.,.,.,.,.,.
Cn1c2ccccc2c2cc(/C=N/NC(=O)c3cc(O)cc(O)c3)ccc21,.,.,.,.,.,.
COc1cccc(N2CCN(c3ccc4nnc(CCC(=O)Nc5ncccc5C)n4n3)CC2)c1,38.3,.,.,.,.,.
CCOC(=O)C1CCCN(C(=O)c2ccc(Cl)cc2)C1 (stereo not drawn),.,.,.,.,.,.
CSc1nc2c(cc1C#N)CCCCC2,30.0,.,.,.,.,.
CC1(C(=O)O)CCN1C(=O)c1cccnc1Oc1ccccc1 (stereo not drawn),.,.,.,.,.,.
CC1=C/C(=C\C=C(C#N)C#N)N(C)c2ccccc21,.,.,.,27.4,21.7,.
COc1cccc(C(NC(C)=O)c2nc(-c3ccccc3)cs2)c1 (stereo not drawn),.,.,.,.,.,.
CN(C)CCCC(C)(O)C(C)(C)c1ccccc1 (stereo not drawn),.,.,.,.,.,.
CCN(CC)CCN1C(=O)C(=O)/C(=C(/O)c2c(C)[nH]c(C(=O)OC)c2C)C1c1ccccc1OC (stereo not drawn),.,.,31,.,.,.
CCCC(=O)Nc1ccc(S(=O)(=O)N2CCCC2)cc1,.,.,.,.,.,.
CN(Cc1ccccc1)C1=CC(=[N+]2CCCCC2)CC(C)(C)C1,39,.,.,.,.,.
CC(=O)N1CCN(c2ccccc2NC(=O)COc2cc(C)ccc2C(C)C)CC1,30,.,.,.,.,.
CCCCNC(=O)C1(C)CCN1C(=O)c1cc(C)n(C(C)(C)C)n1 (stereo not drawn),.,.,.,.,.,.
COCCNC(=O)C1CCCN(C(=O)COc2ccc(C(C)(C)C)cc2)CC1 (stereo not drawn),.,.,.,.,.,.
COc1cccc(NC(=O)c2cnc(NS(=O)(=O)c3ccccc3)nc2)c1,.,.,.,.,.,.
CC1CCCN(C(=O)N2c3ccccc3Sc3ccccc32)C1 (stereo not drawn),.,.,.,.,.,.
O=C(Nc1cccc(NC(=O)c2ccccc2Cl)c1)c1ccc([N+](=O)[O-])o1,.,.,.,17.0,.,.
N#Cc1c(C(F)(F)F)cc(-c2ccccc2)n(N)c1=O,.,.,30.6,.,.,.
COc1cccc(CN2CCN(C(=O)c3cccc(OC)c3)CC2)c1,.,.,.,.,.,.
CN(C)c1ccc(CN(C(=O)COc2ccccc2)C2CCS(=O)(=O)C2)cc1 (stereo not drawn),.,.,26.6,.,.,.
Cc1nc2nc(C)c(C)nc2nc1C,.,.,.,.,.,.
CCC(O)(CCN1CCCCC1)c1ccccc1 (stereo not drawn),76.4,.,.,.,.,.

# Compound activity as filed in PubChem.
